# A selection: hits, their analogues and other compounds. The true share with any hit is near 1.5%.
# FEN1 inhibitor: inhibitors of human flap endonuclease 1 | P39748 | Recombinant FEN1 flap cleavage, fluorescence, 15 min | Potency, µM (titrated, usually from 114 µM), hits mostly inhibitors | 390,000 compounds, 0.35% hits | AID 588795; note: nearly all actives have a fitted effect of over 65% in size
#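 FEN1 at 10 nM preincubated with compounds 15 min at room temperature, then flap DNA substrate added at 50 nM final. Signal read at 0 and 15 min; concentration-response fitted with four-parameter Hill equation.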
# APEX1 inh: APE1 (human) endonuclease inhibition | P27695 | recombinant APE1, TAMRA/BHQ-2 abasic DNA cleavage fluorescence | Potency, µM (highest dose often 65.8 µM), actives largely listed as inhibitors | 350,000 compounds, 0.35% hits | AID 2517; note: nearly all actives have a fitted effect of over 55% in size
#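 Measures dequenching upon AP-site incision of a 5'-TAMRA/3'-BHQ-2 THF-containing duplex, 50 nM; human APE1 0.75 nM after 15 min room-temperature exposure to compound; kinetic three-point read at one-minute spacing.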
# PI5P4K alpha inh: inhibitors of human PI5P4K alpha; P48426; 330,000 compounds, 1.2% hits; max response, %; PI5P4Kalpha enzyme, ADP-Glo luminescence, 60 min; hits give low values; active = max response of -50% or lower; inconclusive = between -30% and -50%; inactive = -30% or higher; note: value at the top dose of about 77 µM
# Target sequence (P48426 whole entry, looked up): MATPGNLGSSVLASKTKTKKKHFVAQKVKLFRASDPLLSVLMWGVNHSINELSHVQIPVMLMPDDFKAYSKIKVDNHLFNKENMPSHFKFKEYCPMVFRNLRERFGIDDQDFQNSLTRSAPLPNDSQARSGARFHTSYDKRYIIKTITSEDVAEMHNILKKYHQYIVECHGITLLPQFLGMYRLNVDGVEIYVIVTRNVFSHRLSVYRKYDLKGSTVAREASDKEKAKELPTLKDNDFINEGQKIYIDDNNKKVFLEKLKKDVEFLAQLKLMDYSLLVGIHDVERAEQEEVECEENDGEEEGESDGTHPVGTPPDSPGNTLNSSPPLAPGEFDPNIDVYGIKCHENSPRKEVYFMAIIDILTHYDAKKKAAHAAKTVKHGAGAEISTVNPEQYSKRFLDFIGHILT
#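 Quantitative HTS of the MLSMR library against PI5P4Kalpha with substrate. ATP added last at 5 microM final; room temperature, 60 minutes. Remaining ATP depleted, ADP converted and read as luminescence.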
# RECQ1 inh-1: blocks DNA unwinding by human RECQ1. P46063. RECQ1 DNA unwinding, red fluorescence kinetic read. Potency, µM (series often up to 57.3 µM), actives largely listed as inhibitors. 240,000 compounds, 0.54% hits; note: nearly all actives have a fitted effect of over 30% in size
#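 RECQ1T1 50 nM; forked duplex (20 bp + 30-nt ss tails) 200 nM, ATP 2 mM final; pH 8.0, 2 mM MgCl2, 2.5 ug/ml poly(dI-dC); 15 min compound preincubation; discontinuous kinetic read over 2 h at RT.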
# BLM inh: blocks DNA unwinding by human BLM helicase; recombinant BLM DNA unwinding, fluorescence dequenching; Potency, µM (series often up to 56.1 µM), usual class: inhibitors; 350,000 compounds, 0.2% hits; note: nearly all actives have a fitted effect of over 35% in size
# GCN5L2 inh: blocks human GCN5L2 histone acetyltransferase; Q92830; 390,000 compounds, 0.21% hits; Potency, µM (highest dose often 58.9 µM), actives largely listed as inhibitors; GCN5L2 HAT assay, ThioGlo1 CoA-SH fluorescence
#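 Compounds, pin-transferred from DMSO stocks, meet 20nM GCN5L2 for 15 min before the reaction begins with H3(1-25) peptide (75uM) and acetyl-CoA (70uM). Thiol-reactive ThioGlo1 reports CoA release over 20 min at room temperature.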
# RECQ1 conf: confirmation of human RECQ1 helicase inhibitors; shares compounds with RECQ1 inh-1; RECQ1 helicase DNA unwinding, fluorescence; Potency, µM (doses to about 229 µM), hits mostly inhibitors; 610 compounds, 28% hits; AID 2708; note: nearly all actives have a fitted effect of over 45% in size
# ADP FP counter: counter-screen for RECQ1 inhibitors: ADP displacement; shares compounds with RECQ1 inh-1; ADP fluorescence polarization displacement counterscreen; AID 2711; 530 compounds, 27% hits; Potency, µM (top dose mostly 228 µM), usual class: inhibitors; note: nearly all actives have a fitted effect of over 45% in size
# RECQ1 inh-2: confirmation of human RECQ1 helicase inhibitors; Potency, µM (series often up to 119 µM), actives largely listed as inhibitors; shares compounds with RECQ1 inh-1; 1,100 compounds, 15% hits; recombinant RECQ1 DNA unwinding, red fluorescence; note: nearly all actives have a fitted effect of over 50% in size
# A number is an active result; – = inactive; ? = inconclusive; · = no result given; [ ] = dose if it differs, or a comment. Unless noted, calls come from the whole dose curve; as a rule, active = well fitted curve in the direction sought with a large enough effect; inconclusive = small, poorly fitted or top-dose-only effect, or another doubt; inactive = no such curve, though single readings can be large; an effect the other way counts as inactive or inconclusive.
SMILES,FEN1 inhibitor,APEX1 inh,PI5P4K alpha inh,RECQ1 inh-1,BLM inh,GCN5L2 inh,RECQ1 conf,ADP FP counter,others
C=CCNC(=O)c1onc(CSc2cccc(OC)c2)c1C(=O)O,–,–,–,–,–,–,–,?,
Nc1ccc(O)c(-c2nc3ccccc3s2)c1,–,–,?,–,–,–,·,·,
CCOc1cccc(OCCOc2ccccc2[N+](=O)[O-])c1,–,–,–,?,–,–,·,·,RECQ1 inh-2=–
O=C1OC2(c3ccc(O)cc3Oc3cc(O)ccc32)c2ccccc21,·,28µM,·,32µM,35µM,?,·,·,RECQ1 inh-2=79µM
CCC(O)c1c(-c2ccccc2)nn(C)c1Cl (stereo not drawn),–,–,–,?,–,–,·,·,
Cc1ccc(-c2nnc(SC(C)C(=O)NCc3ccco3)n2C)cc1 (stereo not drawn),–,·,·,·,·,·,·,·,
COc1ccc2cc(C#N)c(=O)oc2c1,·,?,·,–,–,–,·,·,
O=C(NCC1CCCO1)c1onc(CSc2cccc3ccccc23)c1C(=O)O (stereo not drawn),–,–,?,–,–,–,–,–,
Cc1cc(C(=O)COC(=O)c2cccn2C)c(C)n1Cc1ccco1,–,?,–,?,–,–,·,·,RECQ1 inh-2=–
O=C(c1ccncc1)N1CCN(C2CCC(c3ccccc3)CC2)CC1 (stereo not drawn),–,–,–,?,–,–,·,·,RECQ1 inh-2=–
C=C1C=CS(=O)(=O)N(C(CC(C)C)C(=O)OC)C1 (stereo not drawn),–,–,·,–,–,·,·,·,
CNC(=O)CSc1nc2sccc2c(=O)n1-c1ccccc1,–,–,?,·,–,–,·,·,
O=C(N=c1ccn(-c2nc3ccccc3nc2NS(=O)(=O)c2ccc(Cl)cc2)cc1)c1cccs1,–,–,–,?,–,–,·,·,RECQ1 inh-2=–
O=C(O)c1ccc(Cl)c(NC(=O)C2CCCN2S(=O)(=O)c2cccc3nsnc23)c1 (stereo not drawn),–,–,–,–,–,–,–,–,
CC(=O)Oc1ccc(C(=O)Nc2ccc3c(c2)C(=O)N(CCC(=O)O)C3=O)cc1,–,–,·,–,–,–[0.501 µM],?,?,
CCc1ccc(OCC(=O)NC2CC(C)(C)NC(C)(C)C2)cc1,–,–,–,?,–,–,·,·,RECQ1 inh-2=–
COc1ccc(-c2cc3nc(-c4ccccc4)cc(N4CCCC(O)C4)n3n2)cc1 (stereo not drawn),–,–,–,?,–,–,·,·,RECQ1 inh-2=–
C#CCn1c(=NC(=O)c2ccc(S(=O)(=O)N3CCCc4ccccc43)cc2)sc2cc(S(N)(=O)=O)ccc21,–,–,–,–,–,–,–,–,
Cc1c(C#N)c(O)[nH]c(=O)c1N=Nc1ccc(Cl)c(C(=O)O)c1,–,–,–,·,–,–,·,·,
O=C1NC(=S)S/C1=C\c1ccc(SCc2ccco2)o1,?,1.78µM,-99.3,5.01µM,?,14.1µM,39.8µM,·,
O=S(=O)(c1ccc2c(Cl)cccc2c1)N1CCN(c2nc(-c3cccs3)nc3ccccc23)CC1,–,·,·,·,·,·,·,·,
C=CC(=O)c1ccc(CCCCCC)cc1,·,–,·,–,–,–,·,·,
CCOc1cccc(=O)c2c(C)n(-c3ccc(C(=O)O)cc3)c(C)c12,?,?,–,?,–,–,·,·,RECQ1 inh-2=?
COC(=O)C1=CC(C(=O)c2cccs2)=NN(c2ccc(OC)cc2)C1C(=O)OC (stereo not drawn),–,–,–,?,–,–,·,·,RECQ1 inh-2=79.4µM
Nc1cccc2cccnc12,–,·,·,·,·,·,·,·,
CCC1=NN2C(=N)/C(=C\c3ccc(SCc4ccco4)o3)C(=O)N=C2S1,–,?,-52.0,22.4µM,?,–,·,·,RECQ1 inh-2=–

# Assay outcomes: PubChem BioAssay, National Center for Advancing Translational Sciences (NCATS)
